According to the supplement of paper PMC11732987, “Enantioselective OTUD7B fragment discovery through chemoproteomics screening and high-throughput optimisation” (Communications Chemistry, 2025):

Experiments:
Test in all cases: log2 ratio of Biotin-Ahx-Ub-VS probe labelling (fragment/DMSO); higher = less target engagement (more negative = stronger competition), active = hit call of the paper (q ≤ 0.05, log2 ratio ≤ -1)
Conditions in all cases: compound concentration: 200 uM; treatment time: 3 h
[1] = target: USP9X (UniProt Q93008)
Sequence of USP9X (Q93008 whole entry, the tested form may be a part): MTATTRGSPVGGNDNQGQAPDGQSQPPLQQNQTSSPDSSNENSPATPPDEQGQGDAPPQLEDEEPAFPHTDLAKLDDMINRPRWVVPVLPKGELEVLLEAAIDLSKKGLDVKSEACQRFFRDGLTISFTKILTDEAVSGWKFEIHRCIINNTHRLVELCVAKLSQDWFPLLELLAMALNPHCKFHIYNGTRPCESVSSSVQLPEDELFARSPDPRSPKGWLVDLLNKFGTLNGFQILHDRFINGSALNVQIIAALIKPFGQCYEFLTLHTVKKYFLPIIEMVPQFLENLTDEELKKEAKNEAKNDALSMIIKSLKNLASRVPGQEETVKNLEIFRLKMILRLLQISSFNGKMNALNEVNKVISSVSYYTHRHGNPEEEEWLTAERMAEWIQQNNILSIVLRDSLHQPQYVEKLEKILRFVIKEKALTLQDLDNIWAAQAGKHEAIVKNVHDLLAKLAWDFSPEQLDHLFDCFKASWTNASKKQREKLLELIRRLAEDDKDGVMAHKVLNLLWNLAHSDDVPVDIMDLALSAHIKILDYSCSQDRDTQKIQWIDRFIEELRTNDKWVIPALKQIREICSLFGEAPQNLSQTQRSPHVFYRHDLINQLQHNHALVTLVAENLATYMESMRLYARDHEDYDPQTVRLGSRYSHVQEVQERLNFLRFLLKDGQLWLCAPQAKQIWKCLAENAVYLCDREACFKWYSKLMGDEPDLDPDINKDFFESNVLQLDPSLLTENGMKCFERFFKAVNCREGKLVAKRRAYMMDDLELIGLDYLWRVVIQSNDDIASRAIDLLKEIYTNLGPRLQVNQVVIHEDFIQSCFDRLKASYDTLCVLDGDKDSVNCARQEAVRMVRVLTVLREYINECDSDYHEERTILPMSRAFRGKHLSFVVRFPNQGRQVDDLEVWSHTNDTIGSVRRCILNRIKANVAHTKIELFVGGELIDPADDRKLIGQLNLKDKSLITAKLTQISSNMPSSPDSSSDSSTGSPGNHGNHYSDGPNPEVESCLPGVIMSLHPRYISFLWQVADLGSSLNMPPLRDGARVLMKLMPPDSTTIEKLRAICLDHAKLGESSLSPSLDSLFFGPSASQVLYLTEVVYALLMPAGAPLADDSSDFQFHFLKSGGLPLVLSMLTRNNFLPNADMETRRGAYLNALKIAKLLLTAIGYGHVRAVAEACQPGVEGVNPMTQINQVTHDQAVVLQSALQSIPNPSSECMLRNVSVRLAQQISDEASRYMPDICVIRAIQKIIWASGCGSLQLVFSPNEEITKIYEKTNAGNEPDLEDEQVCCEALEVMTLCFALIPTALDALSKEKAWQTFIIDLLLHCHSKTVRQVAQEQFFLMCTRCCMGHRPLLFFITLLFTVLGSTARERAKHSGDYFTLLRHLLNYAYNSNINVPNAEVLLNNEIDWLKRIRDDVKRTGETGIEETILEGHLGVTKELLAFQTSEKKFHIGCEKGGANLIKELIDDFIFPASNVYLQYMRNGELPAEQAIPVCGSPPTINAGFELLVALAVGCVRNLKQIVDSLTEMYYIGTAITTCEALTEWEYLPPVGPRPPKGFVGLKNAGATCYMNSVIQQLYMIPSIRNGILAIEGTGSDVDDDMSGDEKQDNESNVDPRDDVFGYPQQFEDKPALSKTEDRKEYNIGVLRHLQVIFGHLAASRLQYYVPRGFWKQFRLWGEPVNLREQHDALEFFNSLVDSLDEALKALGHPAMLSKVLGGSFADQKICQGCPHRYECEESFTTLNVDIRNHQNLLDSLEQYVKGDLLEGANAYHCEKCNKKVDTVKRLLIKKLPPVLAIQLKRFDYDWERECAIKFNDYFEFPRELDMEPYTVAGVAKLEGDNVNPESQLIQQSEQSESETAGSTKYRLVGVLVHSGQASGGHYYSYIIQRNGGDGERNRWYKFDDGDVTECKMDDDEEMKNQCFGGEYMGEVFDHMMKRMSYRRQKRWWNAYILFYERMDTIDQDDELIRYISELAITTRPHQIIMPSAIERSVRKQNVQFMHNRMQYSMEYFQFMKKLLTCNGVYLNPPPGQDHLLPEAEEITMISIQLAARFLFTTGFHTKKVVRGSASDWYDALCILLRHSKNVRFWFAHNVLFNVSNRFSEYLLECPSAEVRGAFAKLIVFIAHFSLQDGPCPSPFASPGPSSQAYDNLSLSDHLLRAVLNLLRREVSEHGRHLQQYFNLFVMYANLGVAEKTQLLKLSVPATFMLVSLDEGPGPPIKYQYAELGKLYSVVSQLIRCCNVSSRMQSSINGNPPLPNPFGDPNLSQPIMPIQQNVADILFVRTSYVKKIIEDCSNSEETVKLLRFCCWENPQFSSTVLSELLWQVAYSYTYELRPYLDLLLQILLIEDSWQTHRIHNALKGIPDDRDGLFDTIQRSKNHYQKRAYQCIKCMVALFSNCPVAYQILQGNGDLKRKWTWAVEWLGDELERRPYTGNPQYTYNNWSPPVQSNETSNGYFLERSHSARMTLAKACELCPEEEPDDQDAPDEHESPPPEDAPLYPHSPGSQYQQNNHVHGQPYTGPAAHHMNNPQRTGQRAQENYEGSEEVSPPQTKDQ
Summary of the method: (§1)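 In triplicate, 495 µg of HEK293T lysate per sample was incubated with fragment at 200 µM or vehicle for 3 h. Biotin-Ahx-Ub-VS was then added to 0.5 µM final for 1 h, and labelled DUBs were captured with NeutrAvidin, digested with LysC and trypsin, and measured by diaPASEF LC-MS/MS. Data are average log2 fragment/vehicle ratios by unpaired t-test from global-median-normalised Spectronaut label-free quantities, restricted to proteins with ≥2 unique peptides.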

[2] = target: UniProt O00487
Summary of the method: as §1

[3] = target: UniProt O00507
Sequence of UniProt O00507 (O00507 whole entry): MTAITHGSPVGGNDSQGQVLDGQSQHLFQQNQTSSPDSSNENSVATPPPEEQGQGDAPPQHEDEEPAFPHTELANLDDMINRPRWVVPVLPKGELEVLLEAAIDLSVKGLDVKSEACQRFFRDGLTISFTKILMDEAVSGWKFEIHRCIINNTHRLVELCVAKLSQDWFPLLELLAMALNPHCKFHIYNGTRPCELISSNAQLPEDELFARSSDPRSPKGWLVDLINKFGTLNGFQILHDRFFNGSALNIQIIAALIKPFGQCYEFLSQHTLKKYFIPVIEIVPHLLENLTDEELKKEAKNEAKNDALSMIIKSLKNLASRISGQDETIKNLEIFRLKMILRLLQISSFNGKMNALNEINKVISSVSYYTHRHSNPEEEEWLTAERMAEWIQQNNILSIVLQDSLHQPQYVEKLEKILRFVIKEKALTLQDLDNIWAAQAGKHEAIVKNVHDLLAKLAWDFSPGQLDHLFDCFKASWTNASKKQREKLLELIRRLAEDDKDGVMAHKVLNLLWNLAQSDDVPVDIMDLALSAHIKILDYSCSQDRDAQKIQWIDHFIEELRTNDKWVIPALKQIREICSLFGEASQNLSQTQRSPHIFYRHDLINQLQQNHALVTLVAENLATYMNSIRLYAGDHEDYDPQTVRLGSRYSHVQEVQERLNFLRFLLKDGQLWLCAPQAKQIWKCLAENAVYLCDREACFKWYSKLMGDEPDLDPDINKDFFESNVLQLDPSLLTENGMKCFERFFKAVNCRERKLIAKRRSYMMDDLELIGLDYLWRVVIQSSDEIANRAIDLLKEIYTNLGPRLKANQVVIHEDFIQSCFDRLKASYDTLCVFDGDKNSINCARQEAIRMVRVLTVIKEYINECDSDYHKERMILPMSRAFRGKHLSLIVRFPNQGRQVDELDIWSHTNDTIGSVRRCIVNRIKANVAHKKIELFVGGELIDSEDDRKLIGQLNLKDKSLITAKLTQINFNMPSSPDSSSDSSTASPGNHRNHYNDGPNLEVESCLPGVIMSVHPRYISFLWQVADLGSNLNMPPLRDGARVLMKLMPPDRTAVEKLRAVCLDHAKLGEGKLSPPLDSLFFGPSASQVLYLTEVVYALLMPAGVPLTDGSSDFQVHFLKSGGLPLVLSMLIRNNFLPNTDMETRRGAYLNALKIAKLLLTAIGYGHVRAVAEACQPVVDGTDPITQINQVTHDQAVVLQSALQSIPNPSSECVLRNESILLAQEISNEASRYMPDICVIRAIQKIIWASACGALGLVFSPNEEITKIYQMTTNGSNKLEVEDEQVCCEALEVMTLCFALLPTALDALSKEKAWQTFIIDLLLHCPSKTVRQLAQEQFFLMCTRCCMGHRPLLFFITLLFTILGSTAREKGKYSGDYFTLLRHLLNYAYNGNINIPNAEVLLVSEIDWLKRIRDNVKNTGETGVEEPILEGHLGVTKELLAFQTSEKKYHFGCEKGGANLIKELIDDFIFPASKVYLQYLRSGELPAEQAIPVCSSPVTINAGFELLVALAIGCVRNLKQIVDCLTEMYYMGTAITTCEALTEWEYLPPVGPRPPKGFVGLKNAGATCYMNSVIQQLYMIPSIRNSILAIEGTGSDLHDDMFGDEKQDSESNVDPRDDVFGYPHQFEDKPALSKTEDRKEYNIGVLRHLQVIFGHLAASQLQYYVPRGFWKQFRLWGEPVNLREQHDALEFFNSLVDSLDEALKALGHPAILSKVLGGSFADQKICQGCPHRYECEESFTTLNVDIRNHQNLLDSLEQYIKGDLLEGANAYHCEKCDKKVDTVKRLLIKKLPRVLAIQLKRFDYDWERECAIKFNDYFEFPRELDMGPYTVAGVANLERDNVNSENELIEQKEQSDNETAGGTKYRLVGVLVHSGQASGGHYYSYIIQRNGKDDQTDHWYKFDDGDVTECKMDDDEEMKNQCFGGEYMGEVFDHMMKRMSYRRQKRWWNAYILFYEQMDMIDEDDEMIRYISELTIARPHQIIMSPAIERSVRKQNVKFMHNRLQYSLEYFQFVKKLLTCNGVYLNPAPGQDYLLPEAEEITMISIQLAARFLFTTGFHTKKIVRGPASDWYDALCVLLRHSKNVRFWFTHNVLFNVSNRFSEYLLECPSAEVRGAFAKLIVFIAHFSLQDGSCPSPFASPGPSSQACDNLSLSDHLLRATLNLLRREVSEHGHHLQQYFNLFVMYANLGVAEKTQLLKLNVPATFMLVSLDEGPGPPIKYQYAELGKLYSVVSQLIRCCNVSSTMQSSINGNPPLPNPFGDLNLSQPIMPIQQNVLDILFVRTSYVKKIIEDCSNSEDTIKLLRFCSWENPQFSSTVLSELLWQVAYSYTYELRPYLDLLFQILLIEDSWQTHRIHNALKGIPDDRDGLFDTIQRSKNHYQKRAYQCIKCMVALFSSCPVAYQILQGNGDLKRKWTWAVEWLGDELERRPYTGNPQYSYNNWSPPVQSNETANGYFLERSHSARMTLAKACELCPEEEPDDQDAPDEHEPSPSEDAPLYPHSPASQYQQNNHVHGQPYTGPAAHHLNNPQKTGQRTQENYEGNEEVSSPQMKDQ
Summary of the method: as §1

[4] = target: UniProt P51784
Summary of the method: as §1

[5] = target: T1, UniProt Q5T2D3
T1 sequence (whole entry): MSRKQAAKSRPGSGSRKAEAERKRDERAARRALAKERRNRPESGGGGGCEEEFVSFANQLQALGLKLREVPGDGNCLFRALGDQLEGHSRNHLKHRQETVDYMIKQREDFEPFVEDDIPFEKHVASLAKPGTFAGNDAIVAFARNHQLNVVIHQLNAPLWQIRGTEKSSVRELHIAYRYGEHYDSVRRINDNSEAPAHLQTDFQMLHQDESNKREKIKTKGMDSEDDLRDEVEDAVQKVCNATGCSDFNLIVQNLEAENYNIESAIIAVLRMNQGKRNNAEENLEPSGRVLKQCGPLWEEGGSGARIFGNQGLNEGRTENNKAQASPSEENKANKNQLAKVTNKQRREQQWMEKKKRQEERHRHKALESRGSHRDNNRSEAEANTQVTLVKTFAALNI
Summary of the method: as §1

[6] = target: T2, UniProt Q8TE49
T2 sequence (whole entry): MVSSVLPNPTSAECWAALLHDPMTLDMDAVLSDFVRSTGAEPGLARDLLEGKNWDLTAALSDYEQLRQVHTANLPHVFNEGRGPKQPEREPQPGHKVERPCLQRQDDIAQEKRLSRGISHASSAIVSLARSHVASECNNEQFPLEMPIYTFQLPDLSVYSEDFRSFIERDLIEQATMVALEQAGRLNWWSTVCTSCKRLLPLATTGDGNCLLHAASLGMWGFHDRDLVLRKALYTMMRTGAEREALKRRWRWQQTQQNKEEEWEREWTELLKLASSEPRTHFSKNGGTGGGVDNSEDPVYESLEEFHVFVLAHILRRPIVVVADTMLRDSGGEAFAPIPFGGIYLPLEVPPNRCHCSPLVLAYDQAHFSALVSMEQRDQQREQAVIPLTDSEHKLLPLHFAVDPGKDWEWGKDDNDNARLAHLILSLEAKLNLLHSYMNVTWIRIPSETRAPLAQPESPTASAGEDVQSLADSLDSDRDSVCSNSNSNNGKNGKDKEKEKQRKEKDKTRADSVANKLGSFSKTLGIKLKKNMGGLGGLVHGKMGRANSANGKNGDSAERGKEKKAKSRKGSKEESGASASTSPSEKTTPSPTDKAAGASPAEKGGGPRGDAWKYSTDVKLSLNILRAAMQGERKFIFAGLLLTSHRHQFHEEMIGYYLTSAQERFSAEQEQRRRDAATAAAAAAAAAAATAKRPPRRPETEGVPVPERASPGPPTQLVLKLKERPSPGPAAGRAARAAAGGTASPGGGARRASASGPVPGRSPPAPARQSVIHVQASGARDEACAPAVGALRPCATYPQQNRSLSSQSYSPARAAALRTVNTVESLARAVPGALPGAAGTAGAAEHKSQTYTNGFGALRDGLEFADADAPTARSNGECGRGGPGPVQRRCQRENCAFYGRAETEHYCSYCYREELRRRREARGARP
Summary of the method: as §1

[7] = target: T3, UniProt Q9P2H5
T3 sequence (whole entry): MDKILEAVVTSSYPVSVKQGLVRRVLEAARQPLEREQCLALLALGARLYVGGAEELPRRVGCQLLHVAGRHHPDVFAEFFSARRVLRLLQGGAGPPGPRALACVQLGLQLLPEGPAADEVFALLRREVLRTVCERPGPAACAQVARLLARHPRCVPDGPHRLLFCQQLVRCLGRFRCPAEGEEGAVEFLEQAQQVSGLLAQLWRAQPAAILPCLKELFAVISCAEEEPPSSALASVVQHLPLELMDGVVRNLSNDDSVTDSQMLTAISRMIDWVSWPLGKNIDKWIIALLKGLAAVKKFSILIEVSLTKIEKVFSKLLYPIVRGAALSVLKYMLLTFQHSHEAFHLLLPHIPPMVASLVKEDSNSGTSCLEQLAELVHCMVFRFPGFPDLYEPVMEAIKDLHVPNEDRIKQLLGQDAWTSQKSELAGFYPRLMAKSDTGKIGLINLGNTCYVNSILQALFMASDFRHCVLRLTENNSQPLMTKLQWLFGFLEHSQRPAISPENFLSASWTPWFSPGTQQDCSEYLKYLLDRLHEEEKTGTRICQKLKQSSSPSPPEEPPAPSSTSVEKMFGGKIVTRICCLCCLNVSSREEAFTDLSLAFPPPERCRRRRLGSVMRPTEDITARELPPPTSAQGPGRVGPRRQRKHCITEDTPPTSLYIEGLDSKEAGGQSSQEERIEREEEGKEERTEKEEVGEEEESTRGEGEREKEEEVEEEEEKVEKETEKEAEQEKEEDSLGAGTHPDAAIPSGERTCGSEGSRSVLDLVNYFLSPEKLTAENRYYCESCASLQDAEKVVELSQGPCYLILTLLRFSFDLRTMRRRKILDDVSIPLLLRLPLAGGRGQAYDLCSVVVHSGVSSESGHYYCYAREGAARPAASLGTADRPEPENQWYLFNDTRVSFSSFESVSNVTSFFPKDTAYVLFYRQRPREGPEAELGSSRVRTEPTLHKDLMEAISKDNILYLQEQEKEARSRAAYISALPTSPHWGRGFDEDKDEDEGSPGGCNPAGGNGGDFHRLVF
Summary of the method: as §1

[8] = target: T4, UniProt Q9UGI0
T4 sequence (whole entry): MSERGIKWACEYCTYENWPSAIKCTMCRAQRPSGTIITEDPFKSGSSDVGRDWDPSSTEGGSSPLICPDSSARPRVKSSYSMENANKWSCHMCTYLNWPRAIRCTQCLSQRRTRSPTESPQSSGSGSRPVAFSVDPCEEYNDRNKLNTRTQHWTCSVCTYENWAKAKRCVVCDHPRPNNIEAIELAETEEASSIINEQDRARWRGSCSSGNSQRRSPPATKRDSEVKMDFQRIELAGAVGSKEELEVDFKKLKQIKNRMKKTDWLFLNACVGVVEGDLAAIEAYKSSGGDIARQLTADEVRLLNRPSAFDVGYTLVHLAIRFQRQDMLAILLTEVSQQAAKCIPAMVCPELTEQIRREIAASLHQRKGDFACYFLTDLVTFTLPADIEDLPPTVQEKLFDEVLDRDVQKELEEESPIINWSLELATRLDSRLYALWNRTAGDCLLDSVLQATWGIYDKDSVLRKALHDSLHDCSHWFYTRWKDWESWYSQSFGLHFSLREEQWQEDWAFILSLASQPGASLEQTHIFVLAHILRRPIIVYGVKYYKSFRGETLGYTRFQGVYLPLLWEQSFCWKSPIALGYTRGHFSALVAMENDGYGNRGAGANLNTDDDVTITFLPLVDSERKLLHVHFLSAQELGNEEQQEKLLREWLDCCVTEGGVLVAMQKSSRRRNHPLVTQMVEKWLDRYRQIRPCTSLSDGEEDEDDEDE
Summary of the method: as §1

[9] = target: T5, YOD1 (UniProt Q5VVQ6)
T5 sequence (whole entry): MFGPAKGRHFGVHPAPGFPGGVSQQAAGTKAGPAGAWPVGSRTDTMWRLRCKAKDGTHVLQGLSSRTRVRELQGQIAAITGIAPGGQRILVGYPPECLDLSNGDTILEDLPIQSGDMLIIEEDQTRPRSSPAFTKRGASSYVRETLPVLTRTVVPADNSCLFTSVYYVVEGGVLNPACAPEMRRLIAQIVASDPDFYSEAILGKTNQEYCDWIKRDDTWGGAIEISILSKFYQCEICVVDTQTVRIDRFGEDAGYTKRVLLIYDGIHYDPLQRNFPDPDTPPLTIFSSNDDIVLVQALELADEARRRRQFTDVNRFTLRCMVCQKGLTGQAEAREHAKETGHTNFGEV
Summary of the method: as §1

Measured: log2 ratio of Biotin-Ahx-Ub-VS probe labelling

COCC1C=CCCN1C(=O)CCl (centres undefined)
active: [8] -1.01
inactive: [1] -0.16 | [2] -0.0987 | [3] -0.284 | [4] -0.0747 | [5] -0.118 | [6] -0.259 | [7] -0.0309 | [9] -0.0106
